In PubChem BioAssay (EPA / NIEHS):
A structure can be active in one record and inactive in another. Active and inactive are the calls of the source. How the source made its calls: active means hit-call score of the fitted dose curve at least 0.9, where 1 is the maximum; inactive means score below 0.9.

Experiments:
Conditions in all cases: mRNA level, 48 h; actives raise or lower the signal
[1] = read-out: Lipoprotein lipase (LPL), LPL (gene 4023); assay: LTEA_HepaRG_LPL: Life Technologies and Expression Analysis (LTEA) Assay for Lipoprotein lipase (LPL) using HepaRG (AID 2283515)
How it was run: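 Read-out is LPL transcript level by qRT-PCR, normalized to three housekeeping genes and fitted bidirectionally against the DMSO control. Human HepaRG cells received chemicals for 48 h at up to 100 uM.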

[2] = read-out: MicroRNA 122 (MIR122), gene 406906; assay: LTEA_HepaRG_MIR122: Life Technologies and Expression Analysis (LTEA) Assay for MicroRNA 122 (MIR122) using HepaRG (AID 2283516); further: the transcript read is the microRNA miR-122
How it was run: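 HepaRG plated 48 h, switched to serum-free induction medium, then treated in duplicate for 48 h (100 uM top, half-log steps, 0.5% DMSO vehicle). RNA isolated, qRT-PCR performed, concentration-response fitted both directions relative to DMSO.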

[3] = read-out: matrix metalloproteinase-10 (MMP10), MMP10 (gene 4319); assay: LTEA_HepaRG_MMP10: Life Technologies and Expression Analysis (LTEA) Assay for matrix metalloproteinase-10 (MMP10) using HepaRG (AID 2283517)
How it was run: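 Gain or loss of MMP10 mRNA is fitted relative to the 0.5% DMSO vehicle. The human hepatic line HepaRG receives a 48-hour serum-free exposure, in duplicate, with a maximum concentration of 100 uM.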

MYC, MYC (gene 4609) = assay: LTEA_HepaRG_MYC: Life Technologies and Expression Analysis (LTEA) Assay for MYC using HepaRG (AID 2283518)
How it was run: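 Expression changes were scored by TaqMan qRT-PCR with ACTB, GAPDH and POLR2A normalization. Cultures in serum-free induction medium received duplicate 8-point concentration series, highest 100 uM, for 48 h; DMSO (0.5%) served as baseline.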

[4] = read-out: matrix metalloproteinase-3 (MMP3), MMP3 (gene 4314); assay: LTEA_HepaRG_MMP3: Life Technologies and Expression Analysis (LTEA) Assay for matrix metalloproteinase-3 (MMP3) using HepaRG (AID 2283519)
How it was run: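 HepaRG, human; 48 h dosing, 8 conc. (max 100 uM, half-log), duplicate, 0.5% DMSO. Readout: MMP3 transcript by Fluidigm TaqMan qRT-PCR, ACTB/GAPDH/POLR2A-normalised. Gain or loss fitted vs DMSO.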

[5] = read-out: Paternally Expressed 10 (PEG10), PEG10 (gene 23089); assay: LTEA_HepaRG_PEG10: Life Technologies and Expression Analysis (LTEA) Assay for Paternally Expressed 10 (PEG10) using HepaRG (AID 2283520)
How it was run: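 HepaRG, 48 h post-plating → serum-free induction medium → 48 h chemical exposure (duplicate, 8-pt, max 100 uM, half-log, 0.5% DMSO) → lysis in RLT → TaqMan qRT-PCR for PEG10, ACTB/GAPDH/POLR2A normalisation.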

[6] = read-out: Phosphatase and tensin (PTEN), PTEN (gene 5728); assay: LTEA_HepaRG_PTEN: Life Technologies and Expression Analysis (LTEA) Assay for Phosphatase and tensin (PTEN) using HepaRG (AID 2283523)
How it was run: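 Read-out is PTEN transcript level by multiplexed TaqMan qRT-PCR after 48 h chemical treatment of human HepaRG cultures in serum-free induction medium. Concentrations spanned 100 uM downward in half-log steps, 0.5% DMSO throughout; activity fitted in both directions against vehicle.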

[7] = read-out: solute carrier (SLC22A1), SLC22A1 (gene 6580); assay: LTEA_HepaRG_SLC22A1: Life Technologies and Expression Analysis (LTEA) Assay for solute carrier (SLC22A1) using HepaRG (AID 2283524);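 on AC50: differentiated human HepaRG liver cells in serum-free induction medium; TaqMan qRT-PCR normalized to ACTB GAPDH and POLR2A housekeeping genes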
How it was run: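 HepaRG (human liver line), 48 h dosing in serum-free induction medium; 8 conc., half-log down from 100 uM, 0.5% DMSO vehicle, duplicates. Endpoint: SLC22A1 mRNA, qRT-PCR, housekeeping-normalized; gain/loss fit vs DMSO.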

[8] = read-out: Pyruvate Dehydrogenase Kinase 4 (PDK4), PDK4 (gene 5166); assay: LTEA_HepaRG_PDK4: Life Technologies and Expression Analysis (LTEA) Assay for Pyruvate Dehydrogenase Kinase 4 (PDK4) using HepaRG (AID 2283525)
How it was run: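 In this multiplexed human HepaRG expression assay, cells are treated 48 h with test chemicals across an eight-point range starting at 100 uM. PDK4 mRNA changes, normalized to ACTB/GAPDH/POLR2A, are fitted in both directions relative to vehicle.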

[9] = read-out: NAD(P)H dehydrogenase [quinone] 1 (NQO1), NQO1 (gene 1728); assay: LTEA_HepaRG_NQO1: Life Technologies and Expression Analysis (LTEA) Assay for NAD(P)H dehydrogenase [quinone] 1 (NQO1) using HepaRG (AID 2283526)
How it was run: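 HepaRG, 48 h post-plating → serum-free induction medium → test chemical 48 h (duplicate, 100 uM top, half-log x8, 0.5% DMSO) → RNA isolation → qRT-PCR, ACTB/GAPDH/POLR2A normalization; bidirectional curve fit vs DMSO baseline.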

[10] = read-out: Nuclear factor erythroid 2-related factor 2 (Homo sapiens) (UniProt Q16236); assay: LTEA_HepaRG_NFE2L2: Life Technologies and Expression Analysis (LTEA) Assay for Nuclear factor erythroid 2-related factor 2 (NFE2L2) Transcription Factor using HepaRG (AID 2283527)
How it was run: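 Transcript level of NFE2L2 is the read-out, measured by microfluidic TaqMan qRT-PCR and normalized to three housekeeping genes. Human HepaRG cultures received test chemical for 48 h at up to 100 uM in half-log steps. Gain or loss of signal is fitted relative to 0.5% DMSO.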

[11] = read-out: succinate dehydrogenase complex iron sulfur subunit B (SDHB), SDHB (gene 6390); assay: LTEA_HepaRG_SDHB: Life Technologies and Expression Analysis (LTEA) Assay for succinate dehydrogenase complex iron sulfur subunit B (SDHB) using HepaRG (AID 2283528)
How it was run: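 HepaRG cells (~100,000/well, plated 48 h) exposed in duplicate for 48 h in serum-free induction medium to 8-point half-log series from 100 uM in 0.5% DMSO; mRNA by qRT-PCR normalised to ACTB, GAPDH, POLR2A; bidirectional fit versus DMSO.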

[12] = read-out: Signal transducer and activator of transcription 3 (Homo sapiens) (UniProt P40763); assay: LTEA_HepaRG_STAT3: Life Technologies and Expression Analysis (LTEA) Assay for Signal transducer and activator of transcription (STAT3) using HepaRG (AID 2283529)
How it was run: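 Read-out is STAT3 mRNA level by qRT-PCR, normalized to three housekeeping genes, in human HepaRG liver cells treated for 48 h. Concentrations ran from 100 uM downward in half-log steps; curves were fitted for gain or loss relative to 0.5% DMSO.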

[13] = read-out: solute carrier (SLCO1B1), SLCO1B1 (gene 10599); assay: LTEA_HepaRG_SLCO1B1: Life Technologies and Expression Analysis (LTEA) Assay for solute carrier (SLCO1B1) using HepaRG (AID 2283530)
How it was run: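 Human HepaRG cultures treated for 48 h with an eight-concentration half-log series topping at 100 uM; SLCO1B1 measured by qRT-PCR and fitted bidirectionally relative to DMSO.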

[14] = read-out: sulfotransferase 2A1 (SULT2A1), SULT2A1 (gene 6822); assay: LTEA_HepaRG_SULT2A1: Life Technologies and Expression Analysis (LTEA) Assay for sulfotransferase 2A1 (SULT2A1) using HepaRG (AID 2283531)
How it was run: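 Gene-expression endpoint in a human liver cell line: SULT2A1 mRNA change after 48 h chemical treatment, curves fitted in both directions relative to 0.5% DMSO vehicle. Concentrations spanned eight half-log steps from 100 uM.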

[15] = read-out: Transforming Growth Factor (TGFA), TGFA (gene 7039); assay: LTEA_HepaRG_TGFA: Life Technologies and Expression Analysis (LTEA) Assay for Transforming Growth Factor (TGFA) using HepaRG (AID 2283532)
How it was run: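 HepaRG (human liver line), 48 h exposure, 8 conc. half-log down from 100 uM, 0.5% DMSO vehicle, duplicates; serum-free induction medium. TGFA mRNA by TaqMan qRT-PCR, ACTB/GAPDH/POLR2A normalization; gain/loss fit vs DMSO.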

[16] = read-out: Transforming Growth Factor (TGFB1), TGFB1 (gene 7040); assay: LTEA_HepaRG_TGFB1: Life Technologies and Expression Analysis (LTEA) Assay for Transforming Growth Factor (TGFB1) Transporter using HepaRG (AID 2283533)
How it was run: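 Eight-point concentration-response (max 100 uM, half-log) in HepaRG under serum-free induction conditions, 48 h. TGFB1 mRNA by qRT-PCR, housekeeping-normalized.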

TIMP1, TIMP1 (gene 7076) = assay: LTEA_HepaRG_TIMP1: Life Technologies and Expression Analysis (LTEA) Assay for TIMP1 using HepaRG (AID 2283534)
How it was run: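 TIMP1 induction or repression in HepaRG cells after 48 h chemical exposure (eight concentrations, highest 100 uM), assessed by normalized qRT-PCR with bidirectional fitting to DMSO controls.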

[17] = read-out: Tumor necrosis factor receptor 1 (TNFRSF1A), TNFRSF1A (gene 7132); assay: LTEA_HepaRG_TNFRSF1A: Life Technologies and Expression Analysis (LTEA) Assay for Tumor necrosis factor receptor 1 (TNFRSF1A) using HepaRG (AID 2283535)
How it was run: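 Assay uses 48 h chemical treatment of differentiated HepaRG monolayers, tested in duplicate at eight concentrations from 100 uM downward in 0.5% DMSO. mRNA is normalized to ACTB, GAPDH and POLR2A, with induction or suppression fitted relative to vehicle.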

[18] = read-out: Protein phosphatase 2A (PPP2R4), PTPA (gene 5524); assay: LTEA_HepaRG_PPP2R4: Life Technologies and Expression Analysis (LTEA) Assay for Protein phosphatase 2A (PPP2R4) using HepaRG (AID 2283522)
How it was run: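 Readout is PPP2R4 transcript level by microfluidic qRT-PCR after 48 h chemical treatment of human HepaRG liver cells. Concentrations spanned 100 uM downward in half-log steps; gain or loss of signal was fitted relative to DMSO.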

Measured: AC50

Sequence of Nuclear factor erythroid 2-related factor 2 (Homo sapiens) (Q16236 whole entry, looked up): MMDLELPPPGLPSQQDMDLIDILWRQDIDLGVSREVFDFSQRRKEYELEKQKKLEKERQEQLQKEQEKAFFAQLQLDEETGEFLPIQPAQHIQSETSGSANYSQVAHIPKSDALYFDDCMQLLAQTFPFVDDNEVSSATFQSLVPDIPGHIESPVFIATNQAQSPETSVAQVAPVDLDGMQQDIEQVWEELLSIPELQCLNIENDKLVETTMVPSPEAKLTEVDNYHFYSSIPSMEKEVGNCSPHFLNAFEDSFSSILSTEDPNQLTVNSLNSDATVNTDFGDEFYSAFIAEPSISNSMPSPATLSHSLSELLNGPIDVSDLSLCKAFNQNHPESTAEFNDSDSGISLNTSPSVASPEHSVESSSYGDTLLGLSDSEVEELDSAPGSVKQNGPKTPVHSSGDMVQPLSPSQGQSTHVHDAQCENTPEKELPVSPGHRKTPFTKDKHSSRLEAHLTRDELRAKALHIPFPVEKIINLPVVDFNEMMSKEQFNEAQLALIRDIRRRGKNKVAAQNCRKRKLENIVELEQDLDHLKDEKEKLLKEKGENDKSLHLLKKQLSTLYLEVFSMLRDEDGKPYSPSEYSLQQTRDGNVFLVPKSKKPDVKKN
Sequence of Signal transducer and activator of transcription 3 (Homo sapiens) (P40763 whole entry, looked up): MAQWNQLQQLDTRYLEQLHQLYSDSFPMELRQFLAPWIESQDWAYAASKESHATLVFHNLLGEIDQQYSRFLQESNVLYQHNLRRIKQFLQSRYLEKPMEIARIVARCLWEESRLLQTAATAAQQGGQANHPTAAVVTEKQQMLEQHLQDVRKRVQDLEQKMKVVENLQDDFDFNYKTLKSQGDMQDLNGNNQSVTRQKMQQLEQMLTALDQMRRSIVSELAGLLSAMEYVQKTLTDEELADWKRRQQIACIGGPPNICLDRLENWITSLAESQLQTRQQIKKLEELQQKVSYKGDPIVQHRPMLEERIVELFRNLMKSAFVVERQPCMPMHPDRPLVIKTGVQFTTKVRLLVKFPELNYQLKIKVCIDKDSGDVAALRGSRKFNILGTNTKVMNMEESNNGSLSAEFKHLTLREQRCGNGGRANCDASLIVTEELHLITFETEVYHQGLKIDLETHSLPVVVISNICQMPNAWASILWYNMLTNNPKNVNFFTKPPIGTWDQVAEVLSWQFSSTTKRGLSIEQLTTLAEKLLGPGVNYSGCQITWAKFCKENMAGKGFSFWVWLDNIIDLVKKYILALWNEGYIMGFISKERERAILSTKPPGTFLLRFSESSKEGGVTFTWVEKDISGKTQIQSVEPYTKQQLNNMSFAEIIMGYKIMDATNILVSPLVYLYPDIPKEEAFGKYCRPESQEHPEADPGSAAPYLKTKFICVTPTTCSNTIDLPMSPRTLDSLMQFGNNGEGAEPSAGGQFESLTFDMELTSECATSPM

CCCOC(=O)NCCCN(C)C
not listed: [18]
inactive: all other assays above

CCN(Cc1c(F)cccc1Cl)c1c([N+](=O)[O-])cc(C(F)(F)F)cc1[N+](=O)[O-]
active: MYC, MYC (gene 4609) 50 µM | [5] 15.2 µM | [7] 29.6 µM | [10] 50 µM
not listed: [18]
inactive: all other assays above

COC(=O)CSc1cc(N=c2sc(=O)n3n2CCCC3)c(F)cc1Cl
not listed: [18]
inactive: all other assays above

CN(C)C(=O)Nc1ccc(Cl)c(Cl)c1
active: MYC, MYC (gene 4609) 68.8 µM | [5] 63.8 µM | [7] 51.5 µM | [10] 83.3 µM
not listed: [18]
inactive: all other assays above

N[C@@H](Cc1cc(I)c(Oc2ccc(O)c(I)c2)c(I)c1)C(=O)O
active: [1] 0.00787 µM | [5] 8.92 µM | [7] 65.7 µM | [8] 0.0111 µM | [13] 27.5 µM | [14] 27.1 µM | [16] 63.2 µM
not listed: TIMP1, TIMP1 (gene 7076)
inactive: all other assays above

CC(=O)[C@H]1CC[C@H]2[C@@H]3CCC4=CC(=O)CC[C@]4(C)[C@H]3CC[C@]12C
active: [2] 32.3 µM | [3] 61.9 µM | MYC, MYC (gene 4609) 34.3 µM | [4] 66 µM | [5] 7.52 µM | [18] 87.5 µM | [6] 87.5 µM | [7] 38.2 µM | [8] 22.9 µM | [9] 62.1 µM | [11] 88.6 µM | [12] 63.1 µM | [13] 75.2 µM | [14] 38.5 µM | [15] 33.1 µM | [16] 91.8 µM | [17] 90.6 µM
inactive: [1] | [10]

CC(C)(c1ccc(O)cc1)c1ccc(O)cc1
inactive: [1] | [2] | [3] | MYC, MYC (gene 4609) | [4] | [5] | [18] | [6] | [7] | [8] | [9] | [10] | [11] | [12] | [13] | [14] | [15] | [16] | [17]
active: MYC, MYC (gene 4609) 9.92 µM | [11] 0.005 µM | [13] 9.92 µM | [14] 291 µM

O=C(O)C1(C(=O)Nc2ccc(Cl)cc2Cl)CC1
active: [2] 50 µM | [4] 50 µM | [5] 39.8 µM | [18] 61.9 µM | [7] 74.3 µM | [8] 7.18 µM | [11] 78.4 µM | [13] 77.1 µM | [14] 87.4 µM
not listed: TIMP1, TIMP1 (gene 7076)
inactive: all other assays above

CCSC(=O)N(CC(C)C)CC(C)C
not listed: [18]
inactive: all other assays above

CCC(C)OC(=O)N1CCCCC1CCO (configuration not stated)
not listed: TIMP1, TIMP1 (gene 7076)
inactive: all other assays above

CC(=O)S[C@@H]1CC2=CC(=O)CC[C@]2(C)[C@H]2CC[C@@]3(C)[C@@H](CC[C@@]34CCC(=O)O4)[C@H]12
active: [2] 67.5 µM | [3] 76.1 µM | [7] 55.5 µM | [8] 50 µM | [13] 50.4 µM | [14] 50 µM
not listed: TIMP1, TIMP1 (gene 7076)
inactive: all other assays above

Oc1ccc(C(c2ccc(O)cc2)C(Cl)(Cl)Cl)cc1
active: [1] 85 µM | [2] 87.5 µM | [3] 78.6 µM | MYC, MYC (gene 4609) 78 µM | [4] 90.5 µM | [5] 74.8 µM | [6] 76.9 µM | [7] 92.3 µM | [9] 82.7 µM | [10] 78.2 µM | [11] 80.6 µM | [12] 76.8 µM | [14] 84.3 µM | [15] 80.7 µM | [16] 87.1 µM | TIMP1, TIMP1 (gene 7076) 79.2 µM | [17] 87.3 µM
inactive: [8] | [13]
